Screening results as filed in PubChem BioAssay.
Sampled rows, rich in hits. Any-hit rate of the full collection: about 3.8%.
esBAF inh: Bmi1 luciferase reporter increase in mESCs, primary screen, esBAF inhibitor project, mouse ES cells, Bmi1 luciferase knock-in, single point; reporter increase, % at 12.5 µM; AID 602393, 2012; 24 h; 100% = twice the neutral-well signal; 350,000 tested, 2% active; in the data active = activation above about 40%; inconclusive = no clear call, values can overlap the other calls;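 also: 0% = median of the plate's neutral control wells and 100% = double that signal; a rise in the Bmi1 reporter signal indicates esBAF inhibition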
Wnt act: Wnt/beta-catenin pathway activators, primary screen, cell-based, plate reader, single point; Wnt/beta-catenin reporter cell assay, activator; activation, % at 9.35 µM; 300,000 tested, 1.2% active; AID 743398, 2014; in the data active = activation above about 30%, passing the limit was not always enough; inconclusive = no clear call, values can overlap the other calls;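 also: 0% = neutral control wells and 100% = positive control wells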
MITF act: activators of MITF-driven TRPM1 promoter reporter, primary screen, cell-based, SK-MEL-5, luciferase, single point; SK-MEL-5 TRPM1-promoter luciferase, 24 h; % of positive control, neutral wells = 0; activation, % at 12.5 µM; 300,000 tested, 0.75% active;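 active = mean activation of at least 80% with every replicate also reaching 80%; inconclusive = mean reaches 80% but some replicate falls short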;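 also: 0% = neutral control wells and 100% = parthenolide positive control wells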
HSF1 activator: HSF-1 activators, primary screen, NIH3T3-HGL cells, MG132 stress, luminescence, single point. NIH3T3-HGL HSF-1 luciferase reporter, 8 h; 100% = twice DMSO control signal. activation, % at 9 µM. 300,000 tested, 1.7% active. AID 504408, 2011;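 active = mean replicate activation of at least 50% with a set share of replicates each reaching 50%; inconclusive = only one of those two conditions met; inactive = mean below 50% and too few replicates reaching it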;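 also: 0% = median of the neutral control wells and 100% = twice that signal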
HSF1 inh: HSF1 inhibitors in luciferase reporter cells, primary screen, cell-based, NIH3T3, luminescence. NIH3T3-HGL HSE-luciferase, MG132-induced, luminescence 8 h; active compounds read low. activity change, negative = inhibition, % at 7.5 µM (by protocol). AID 2098, 2009. 300,000 tested, 0.77% active;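 active = more than half of replicate wells show activity change below -50%, luminescence cut by over half; inconclusive = some wells, but at most half, below -50%; inactive = no replicate well below -50%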;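 also: luciferase reports HSF-1 transcriptional activity via heat shock element; 0% = median of DMSO wells and -100% = zero luminescence signal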
The depositor's hits bear a star; u = inconclusive; x = no result shown.

SMILES	esBAF inh	Wnt act	MITF act	HSF1 activator	HSF1 inh
O=C(CSc1nc2ccccc2[nH]1)N1CCN(c2ccccc2)CC1	12.0	0.7	x	25.4	0.7
COc1cc(C(=O)NCCSc2ccc(Cl)cc2)cc(OC)c1OC	-3.8	-0.6	-3.6	7.1	18.1
COc1ccc(N2CCN(C(=O)CCCOc3cc(=O)n(C)c4ccccc34)CC2)cc1	-1.2	-2.5	-6.0	21.3	9.4
C[C@@H]1CN([C@@H](C)CO)C(=O)c2cc(NS(=O)(=O)c3ccc(Cl)cc3)ccc2O[C@@H](C)CCCCO[C@H]1CN(C)C(=O)Cc1ccccc1	4.2	x	x	x	x
COc1ccc(C(=O)/C(=C/N(C)C)S(=O)(=O)c2ccccc2)cc1	x	11.6	94.0*	-5.1	0.2
Cc1ccc(OCCC(=O)OCC(=O)Nc2ccc(N3CCOCC3)cc2)cc1	1.8	-1.8	4.4	-70.1	-61.1*
COc1ccc(CNCC(O)COc2ccc(C(C)(C)c3ccccc3)cc2)cc1 (stereo unspecified)	x	-0.1	11.5	194.1*	108.8
CCCC1CCC(c2ccc(OCC)cc2)=CC1=O (stereo unspecified)	28.9	52.7*	67.5	32.7	24.5
Cc1cc(N2CCC(C)CC2)n2ncc(-c3ccccc3)c2n1	-28.2	-0.3	12.2	-80.9	-78.8*
CC(=O)N=C(N)Sc1nc2ccccc2[nH]1	68.5*	60.9*	x	24.9	18.4
Cc1cc([N+](=O)[O-])ccc1NC(=O)CCC(=O)N1CCCC1	-8.1	0.1	-16.8	6.8	-1.3
C[C@@H]1CCCCO[C@H](CN(C)Cc2ccncc2)[C@H](C)CN([C@H](C)CO)C(=O)c2cc(NC(=O)Nc3cccc4ccccc34)ccc2O1	-1.4	x	x	x	x
CCC(=O)N1C[C@@H]2[C@H](c3ccccc31)[C@H](CO)N2CC1CCCC1	-7.3	x	x	x	x
c1ccc(CSCc2cn3ccccc3n2)cc1	70.5*	19.5	72.3	47.8	22.5
Cn1nccc1-c1coc2c(C(=O)NCc3ccccc3)cccc12	38.3	1.1	x	x	x
CCOc1ccccc1OCC(=O)Nc1cc(C)on1	3.4	0.2	12.5	x	x
Cc1ccc(NC(=O)c2ccc(NC(=O)c3ccccc3)cc2)cc1C	0.6	0.6	-21.4	-30.3	-24.2
COc1cccc2cc(CC(=O)c3ccc(C)cc3C)c(=O)oc12	87.4*	14.2	90.1*	39.7	32.4
CCCC#Cc1ccc2c(c1)O[C@@H](CN(C)C)[C@@H](C)CN([C@H](C)CO)S2(=O)=O	-2.6	x	x	x	x
Cc1sc2nc3ccc(N4CCCCC4)nn3c(=O)c2c1C	-4.9	-1.6	121.0*	43.8	28.9
CC(OC(=O)C1=Cc2ccccc2OC1)C(=O)NC1CCCC1 (stereo unspecified)	5.7	-0.4	5.7	-11.0	-2.4
CC(=O)Nc1ccc(CN2CCC(CO)(CCOc3ccccc3)CC2)cc1	3.5	1.2	0.1	-62.2	-56.2*
NCC[C@@H]1CC[C@@H](NC(=O)C2CCC2)[C@@H](CO)O1	-3.0	x	x	x	x
N#CCSc1nnc(-c2sc3ccccc3c2Cl)o1	x	x	-8.6	23.5	11.0
CC1CCN(c2nc3ccc(C(=O)N4CCN(Cc5ccccc5)CC4)cc3s2)CC1	93.7*	3.1	9.7	-47.2	-39.1
SMILES	esBAF inh	Wnt act	MITF act	HSF1 activator	HSF1 inh
CN1CCCC1CCNc1ccc2c(=O)c3ccccc3oc2c1 (stereo unspecified)	31.7	19.2	89.3*	-2.8	3.8
C[C@@H]1CN([C@@H](C)CO)C(=O)Cc2cc(NC(=O)C3CC3)ccc2O[C@H]1CN(C)C(=O)Nc1ccccc1	-1.7	x	x	x	x
Fc1cc(F)c2nc(N3CCCCC3)sc2c1	66.2*	20.6	45.8	-28.9	-12.8
C=CCOc1c(CNc2cccc(C(=O)O)c2)cccc1OC	51.8*	x	51.5	-27.0	-10.4
COc1ccc(CN(C)C[C@@H]2Oc3ccc(NC(=O)NC4CCCCC4)cc3CC(=O)N([C@H](C)CO)C[C@@H]2C)cc1	-0.5	x	x	x	x
Nc1ccc2cc3ccccc3cc2c1	48.5*	8.9	u	x	x
Cc1ccc(C(=O)c2ccccc2C(=O)OCC(=O)NCCc2ccc(Cl)cc2Cl)cc1	x	x	0.9	53.6*	31.3
CC(=O)N=c1sccn1CC(=O)c1ccc([N+](=O)[O-])cc1	x	x	-19.4	58.0*	13.6
O=C(c1cccc(F)c1)N1C[C@H]2[C@@H](c3ccccc31)[C@H](CO)N2C(=O)C1CCOCC1	-3.2	x	x	x	x
COc1ccc(CNC(=O)CN(C)CC(=O)Nc2ccccc2Br)cc1	5.4	-0.6	9.0	x	x
CCC1CCCCN1C(=O)c1cc(COc2ccc3ncccc3c2)on1 (stereo unspecified)	x	-3.4	-6.9	-14.6	-3.9
O=C(COc1ccccc1)c1ccccc1	46.3*	24.0	33.5	x	x
FC(F)Oc1ccc(NC(=S)NC2CCCCCCC2)cc1	46.7*	-2.5	37.2	25.5	13.4
CN(C)c1ccc(C(=S)Nc2ccccc2)cc1	x	22.1	23.3	-84.7	-81.7*
CCOc1ccc(CCNC(=O)c2ccc3ccccc3n2)cc1OCC	56.7*	6.5	-1.6	20.3	10.8
C/C(=N\O)c1ccc(N2C(=O)C3CC=C(Cl)CC3C2=O)cc1 (stereo unspecified)	73.4*	58.8*	u	-7.1	5.1
COc1ccccc1C(=O)Nc1ccc2c(c1)C(=O)N(C)[C@@H]1CC[C@@H](CC(=O)NCCc3ccncc3)O[C@@H]1CO2	-1.4	x	x	x	x
CCNC(=O)C[C@H]1CC[C@@H]2[C@@H](COc3ccc(NC(=O)C4CCCCC4)cc3C(=O)N2C)O1	-1.5	x	x	x	x
Cc1ccc2c(CN3CCC(C)CC3)cc(=O)oc2c1	59.3*	x	47.5	37.6	15.6
CO[C@@H]1CN(C)C(=O)c2cc(NC(=O)C3CCCCC3)ccc2OC[C@H](C)N(C)C[C@H]1C	-1.4	x	x	x	x
Cc1noc(C)c1NC(=O)N(C)C[C@H]1Oc2ccc(NC(=O)Nc3cccc4ccccc34)cc2CC(=O)N([C@H](C)CO)C[C@@H]1C	-7.8	x	x	x	x
Cc1ccc(-n2nc3ccc(NC(=O)C(C)C)cc3n2)cc1	100.2*	-3.9	111.1*	30.5	3.8
N#Cc1ccccc1N/C=C/C(=O)c1ccc(Cl)cc1	-7.6	48.2*	x	46.8	28.9
C1=C(c2ccccc2)CCN(c2ncnc3nc[nH]c23)C1	3.5	0.3	6.9	-79.4	-75.0*
Cn1c(=NC(=O)c2ccccc2[N+](=O)[O-])sc2cccc(F)c21	24.4	u	99.9*	46.8	20.9
CCOC(=O)c1nn(-c2ccc3c(c2)OCO3)cc1O	x	x	90.0*	15.2	2.0
